In PubChem BioAssay AID1159580 (chemical genetic matrix, 2015):
In all, about 5,500 compounds went through this assay and about 2,000 (36%) were called active. Inconclusive results (about 18%) are left out. Rule as the data show it: active = normalized growth mostly below about 0.91 (no sharp cut-off); inconclusive = no clear call, values can overlap the other calls; inactive = mostly above about 0.92. This is one part of the list.

Test: chemical genetic growth profiling, strain panel (AID 1159580);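 also: tested at 20 µM; growth read once vehicle control cultures reached saturation at 30 °C; 1 = growth at the plate median or of vehicle wells; lower values mean less growth of the strain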
Details: S. cerevisiae deletion strains, growth OD

Measured: normalized growth

O=C(O)CS
inactive: locus YHR030C, strain SLT2, stronger effect = lower value 1.05 | locus YHR079C, strain IRE1, stronger effect = lower value 1.02 | locus YJL095W, strain BCK1, stronger effect = lower value 1.04 | locus YJR066W, strain TOR1, stronger effect = lower value 0.941 | locus YLR113W, strain HOG1, stronger effect = lower value 1.07 | locus YNL183C, strain NPR1, stronger effect = lower value 1.02 | locus YOR231W, strain MKK1, stronger effect = lower value 1.08 | locus YPL256C, strain CLN2, stronger effect = lower value 1.05
